# High-throughput results deposited in PubChem by Broad Institute.
# CaV13 ICDI inh – Primary screen for inhibitors of IQ motif and Ca2+-dependent inactivation inhibitor domain binding in CACNA1D, Förster resonance energy transfer in living cells, …; 340,000 tested, 0.098% active; HEK cells, CFP/YFP FRET ICDI-IQ, plate reader, 10 min; percent FRET-ratio fall versus neutral wells; inhibition, % at 12.3 µM;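 active means mean replicate inhibition of at least 30% and at least 1% of replicates passing that level; inconclusive means only one of the two criteria is met; inactive means neither criterion is met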;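 further: 0% = median of the neutral control wells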
# Ecoli rRNA inh – reduced GFP signal of wild-type E. coli, primary screen, bacterial rRNA inhibitor project, GFP/RFP fluorescence, OD600, single point; GFP signal change (wild-type ribosome), % (no concentration beside the values); 350,000 tested, 1.6% active; AID 720706, 2013; E. coli WT GFP vs humanized-ribosome RFP mutants, 24 h; active compounds read low; DMSO median 0, no signal -100;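 active means significant combined selectivity score with lowered wild-type GFP, culture density cut under 30%, mutant RFP and density less affected; inactive means any of these conditions unmet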
# ERAP1 inh – human ERAP1 aminopeptidase inhibitors, primary screen, biochemical, single point, plate reader; Endoplasmic reticulum aminopeptidase 1 (Homo sapiens), Q9NZ08; recombinant ERAP1, Leu-AMC fluorescence, 60 min; inhibition, % at 10.7 µM; 340,000 tested, 0.15% active; AID 652197, 2013;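 active means mean replicate inhibition of at least 30%, or all replicates individually reaching that 30% level; inactive means mean below 30% and not every replicate reaching it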;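 further: 0% = neutral control wells and 100% = L-leucinethiol positive control wells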
# INS-1E GSIS act – GLuc luminescence reporter in INS-1E cells, primary screen for activators of glucose-dependent secretion of insulin. INS-1E GLuc reporter insulin secretion, 2-3 h. activation, % at 16.6 µM. 370,000 tested, 0.61% active;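 active means lowest replicate activation of at least 40%, so every replicate reaches that level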;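 further: 0% = median of neutral control wells and 100% = median of IBMX positive control wells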
# DENV2 CPE rescue – inhibitors of DENV2 cytopathic effect, primary screen, cell-based, plate reader, single concentration; DENV2-infected cells, cytopathic effect rescue; CPE inhibition, % at 9.99 µM; 350,000 tested, 1.7% active; AID 651640, 2012; in the data active means CPE inhibition above about 20%, passing the limit was not always enough; inconclusive means no clear call, values can overlap the other calls; tested in BHK-21 cells;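 further: 0% = median of neutral control wells and 100% = median of positive control wells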
# PGC1a acetyl inh – inhibitors of PGC1a acetylation signal, primary screen, cell-based, U2OS, AlphaScreen, inhibitor mode | AlphaScreen anti-acetyl-lysine; with virally co-expressed GCN5 acetyltransferase | inhibition, % at 15.6 µM | 350,000 tested, 0.17% active;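 active means every replicate shows inhibition of at least 40%; inconclusive means mean inhibition at least 40% but some replicate below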;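 further: 0% = neutral control wells and 100% = positive control wells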
# * hit, by the source's call; u = inconclusive; x = no result shown; ! = not active in a repeat. A selection: hits, their analogues and other compounds. The true share with any hit is near 3.2%.
SMILES,CaV13 ICDI inh,Ecoli rRNA inh,ERAP1 inh,INS-1E GSIS act,DENV2 CPE rescue,PGC1a acetyl inh
CNC(=O)C[C@H]1CC[C@@H]2[C@@H](COc3ccc(NC(=O)C(C)C)cc3C(=O)N2C)O1,x,2,x,-5,15,-2
Cc1cc(C(=O)COc2cc(F)ccc2[N+](=O)[O-])c(C)n1C1CC1,-7,-29*,2,-2,x,2
CCN(CC)S(=O)(=O)c1ccc(O)c(C(=O)OCC(=O)NC23CC4CC(CC(C4)C2)C3)c1,-6,-21*,3,-46,-6,-8
COc1ccc(NC(=O)N(C)C[C@H]2Oc3ccc(NC(=O)NC4CCCCC4)cc3C(=O)N([C@@H](C)CO)C[C@@H]2C)cc1,x,4,4,2,46*,-7
C[C@@H](O)C#Cc1ccc2c(c1)O[C@@H](CN(C)C(=O)C1CC1)[C@@H](C)CN([C@@H](C)CO)S2(=O)=O,x,4,0,11,9,11
COc1ccccc1NC(=O)CSc1nnc(-c2ccccc2)o1,-2,-1,2,84*,1,x
CCC(=O)OCC(=O)Nc1ncc(C(F)(F)F)cc1Cl,1,0,3,14,2,5
Cc1noc(C)c1NC(=O)Nc1ccc2c(c1)C(=O)N([C@H](C)CO)C[C@@H](C)[C@@H](CN(C)Cc1ccc(C(=O)Nc3ccccc3N)cc1)O2,x,0,2,-8,0,6
O=[N+]([O-])c1ccc(-c2cc(-c3ccc(Cl)cc3)n[nH]2)cc1,x,x,x,71*,x,-12
CCCN1[C@H](C(=O)NCC(F)(F)F)[C@@H](CO)[C@@H]2Cn3c(ccc(-c4ccccc4)c3=O)[C@@H]21,x,1,2,-3,92*,-6
O=C(/C=C/c1ccccc1)Nc1cccnc1Oc1ccccc1F,-13,-16*,-1,x,11,4
C[C@@H]1CN([C@@H](C)CO)C(=O)Cc2cc(NS(=O)(=O)c3ccccc3)ccc2O[C@@H]1CN(C)CC1CC1,x,-1,2,-7,-3,-4
CC(=O)NC[C@@H]1[C@@H](c2ccc(-c3ccccc3F)cc2)[C@@H](CO)N1C(C)=O,x,0,2,-8,20*,5
C[C@@H]1CCCCO[C@@H](CN(C)C(=O)Nc2ccc(C(F)(F)F)cc2)[C@@H](C)CN([C@H](C)CO)C(=O)c2cc(NS(=O)(=O)c3ccccc3)ccc2O1,x,5,-5,11,21*,-7
Cc1noc(C)c1NC(=O)N[C@@H]1C=C[C@H](CC(=O)NCCCN(C)C)O[C@@H]1CO,x,1,1,7,0,-2
CN1c2ccc(-c3cccc(F)c3)cc2[C@@H]2[C@@H](CCN2C(=O)c2cccc(F)c2)[C@@H]1CO,x,-13,-6,-19,3,x
CCC(=O)Nc1ccc2c(c1)C(=O)N(C)C[C@@H](OC)[C@H](C)CN(CC1CCCCC1)[C@@H](C)CO2,x,-5,-4,-18,-4,-18
COc1cc(NC(=O)c2nccn2C)cc(C(=O)Nc2cccc(C(F)(F)F)c2)c1,-4,4,0,-1,110*!,x
Cc1noc(C)c1NC(=O)Nc1cccc2c1O[C@H](CN(C)Cc1ccc(C(F)(F)F)cc1)[C@@H](C)CN([C@@H](C)CO)C2=O,x,-3,-3,-13,8,-10
O=C(NNc1c(F)c(F)cc(F)c1F)C1CCN(S(=O)(=O)c2ccccc2F)CC1,-15,6,0,-19,43*,x
COc1ccc(-c2ccc([C@H]3[C@H](CO)N4CCCCN(C(=O)NC(C)C)C[C@@H]34)cc2)cc1,x,-2,3,-14,40*,-6
CCCCCCCCCC[n+]1cccc2c3ccccc3ccc21,-19,-56,-64,97*,-2,13
CCCNC(=O)N1CC2(C1)[C@H](c1ccccc1)[C@H](CO)N2C(=O)C1CCCCC1,x,0,0,5,65*,2
COc1ccc(NC(=O)Nc2ccc3c(c2)C(=O)N([C@H](C)CO)C[C@H](C)[C@@H](CN(C)S(=O)(=O)c2c(C)noc2C)OCCCC[C@@H](C)O3)cc1,x,7,x,-6,-5,0
C[C@@H]1CCCCO[C@H](CN(C)Cc2ccc(C(=O)Nc3ccccc3N)cc2)[C@@H](C)CN([C@@H](C)CO)C(=O)c2cc(N(C)C)ccc2O1,x,-3,x,-4,x,x
SMILES,CaV13 ICDI inh,Ecoli rRNA inh,ERAP1 inh,INS-1E GSIS act,DENV2 CPE rescue,PGC1a acetyl inh
C[C@@H]1CN([C@H](C)CO)C(=O)c2cc(NC(=O)CCCN(C)C)ccc2O[C@@H]1CN(C)S(=O)(=O)c1cn(C)cn1,x,-1,-1,20,3,-5
Oc1ccccc1C=Nc1cccc2ccccc12,-20,2,-1,27,-11,-4
COc1ccc2oc(C(=O)OC(C)C(=O)N3CCC(C)CC3)c(C)c2c1 (stereo unspecified),-15,x,4,2,34*,-4
COc1ccc(Cl)cc1NC(=O)CN(C)CC(=O)NCc1cccs1,-7,-5,1,1,6,-13
O=C1C=C(Nc2ccc(O)cc2)CC(c2ccco2)C1 (stereo unspecified),-4,x,x,x,x,12
O=C(NC(=S)Nc1cccc2cc(O)ccc12)c1ccco1,-2,-12,5,2,44*,2
O=C(c1ccncc1)N1C[C@H]2[C@@H](c3ccccc31)[C@H](CO)N2C(=O)c1ccccc1F,x,5,3,12,43*,2
Fc1cc(F)c(C2SCCN2C(=S)Nc2cccc(C(F)(F)F)c2)c(F)c1 (stereo unspecified),-5,-50,1,-20,8,-18
C[C@H](CO)N1C[C@H](C)[C@@H](CN(C)C(=O)Nc2ccc(C(F)(F)F)cc2)OCCCC[C@H](C)Oc2ccc(NS(=O)(=O)c3ccccc3)cc2C1=O,x,2,-5,11,41*,9
C[C@H](CO)N1C[C@H](C)[C@H](CN(C)Cc2ccc(-c3ccccc3)cc2)Oc2c(NC(=O)c3nc4ccccc4s3)cccc2C1=O,x,2,2,0,41*,22
COc1ccc2ccccc2c1/C=N/NC(=O)c1ccccc1F,-2,-1,-1,12,44*,12
COC(=O)Cc1ccc(OC2(C)CCN(Cc3csc4ccccc34)C2)cc1 (stereo unspecified),-3,-3,-2,0,26*,13
